Assay results from PubChem BioAssay AID2284144 (EPA ToxCast).
Activity calls are given as the source filed them. Rule for the calls: active = hit-call score of the fitted dose curve at least 0.9, where 1 is the maximum; inactive = score below 0.9.

What follows are compounds tested against human Adrenoceptor alpha2C Antagonism, ADRA2C (gene 152) (UniProt P18825) (assay: ERF_TW_GPCR_hADRA2C: Eurofins (ERF) G Protein-Coupled Receptor (GPCR) Radioligand Binding LeadHunter Assay for human Adrenoceptor alpha2C Antagonism).
Procedure: ERF_TW_GPCR_hADRA2C is a biochemical, single-readout assay that uses extracted gene-proteins in a cell-free assay. Measurements were taken 1 hour after chemical dosing in a 96-well plate. See alpha2C Human Adrenoceptor GPCR Binding (Antagonist Radioligand) Assay, Panlabs.ERF_TW_GPCR_hADRA2C is an assay component calculated from the ERF_TW_GPCR_hADRA2C assay. It is designed to measure radioligand binding using a type of binding reporter as detected by scintillation counting with radiometry technology.Data from the assay component ERF_TW_GPCR_hADRA2C was analyzed at the assay endpoint, ERF_TW_GPCR_hADRA2C, in the positive analysis fitting direction relative to DMSO as the negative control and baseline of activity. Using a type of binding reporter, loss-of-signal activity can be used to understand changes in radioligand binding as they relate to gene ADRA2C. To generalize the intended target to other relatable targets, this assay endpoint is annotated to the gpcr intended target family, where the subfamily is adrenoceptor.
Human recombinant adrenergic alpha2C receptor expressed in CHO-K1 cells are used in modified Tris-HCl buffer pH 7.4. A 2 ug aliquot of membrane is incubated with 0.5 nM [3H]Rauwolscine for 60 minutes at 25C. […] Membranes are filtered and washed, the filters are then counted to determine [3H]Rauwolscine specifically bound. […]

Sequence of human Adrenoceptor alpha2C Antagonism, ADRA2C (gene 152) (P18825 whole entry, looked up): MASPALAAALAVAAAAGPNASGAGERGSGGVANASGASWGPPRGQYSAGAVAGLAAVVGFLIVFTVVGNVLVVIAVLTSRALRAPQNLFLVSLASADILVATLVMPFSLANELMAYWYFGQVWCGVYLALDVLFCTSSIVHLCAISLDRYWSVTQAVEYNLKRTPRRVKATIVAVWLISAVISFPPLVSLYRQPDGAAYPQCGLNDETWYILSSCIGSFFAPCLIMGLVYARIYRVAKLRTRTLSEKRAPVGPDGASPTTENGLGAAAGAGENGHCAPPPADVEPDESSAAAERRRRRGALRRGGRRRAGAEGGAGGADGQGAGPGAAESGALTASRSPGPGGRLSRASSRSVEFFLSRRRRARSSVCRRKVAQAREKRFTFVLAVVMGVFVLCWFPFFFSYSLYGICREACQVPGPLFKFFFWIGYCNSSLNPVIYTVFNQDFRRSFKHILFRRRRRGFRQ

| SMILES | AC50 |
| --- | --- |
| O=C(/C=C/c1ccc(O)cc1)CC(=O)/C=C/c1ccc(O)cc1 | 602 nM (active) |
